Consider 20 molecules from PubChem BioAssay (NCATS).

Several values for one entry are separate records, joined by “and”; a condition that tells them apart may be missing. Equal entries are not always repeated. Results filed as inconclusive are left out. A number with no mark means an inactive call. Activity calls are given as the source filed them. The call rests on the fitted dose curve; in most records, active means well fitted inhibition curve with a large enough effect; inconclusive means small, poorly fitted or top-dose-only effect; inactive means flat fitted curve, though single readings scatter.

Experiment [1] can be described thus: qHTS profiling for inhibitors of Plasmodium falciparum proliferation (AID 504749).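 On activity, negative = inhibition: 0% = DMSO vehicle and full inhibition = artemisinin control.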 On all read-outs here: nearly all actives have a fitted effect of over 60% in size. The conditions noted are these: P. falciparum in erythrocytes, SYBR Green DNA, 72 h; for activity, negative = inhibition: at 28.7 µM (top of the series). The procedure, abridged:
(§1)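 P. falciparum-infected erythrocytes (0.3% parasitemia, 2.5% hematocrit final) were exposed to compounds for 72 h at 37 C in 5% CO2, then lysed with SYBR Green buffer overnight at room temperature; parasite DNA fluorescence was normalized to artemisinin and DMSO controls.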
On the technique in general: In qHTS, concentration-response curves come from the screen itself.

Another experiment deals with 3D7. The description is as above. The conditions noted are these: P. falciparum in erythrocytes, SYBR Green DNA, 72 h; series mostly up to 28.7 µM. The procedure, abridged:
as §1

The test system of the next experiment is 7G8. Described as above. The conditions noted are these: P. falciparum in erythrocytes, SYBR Green DNA, 72 h; series mostly up to 28.7 µM. The procedure, abridged:
as §1

In a further experiment the test system is AA1029. The description is as above. The conditions noted are these: P. falciparum in erythrocytes, SYBR Green DNA, 72 h; series mostly up to 28.7 µM. The procedure, abridged:
as §1

A further experiment relates to AS120. The description is as above. The conditions noted are these: P. falciparum in erythrocytes, SYBR Green DNA, 72 h; series mostly up to 28.7 µM. The procedure, abridged: as §1
The subject of a further experiment is ATS189. The experiment is described as above. The conditions noted are these: P. falciparum in erythrocytes, SYBR Green DNA, 72 h; series mostly up to 28.7 µM. The procedure, abridged:
as §1

Another experiment has as its system ATS95. The description is as above. Conditions: P. falciparum in erythrocytes, SYBR Green DNA, 72 h; series mostly up to 28.7 µM. The procedure, abridged: as §1
For another experiment, the system named is C2A. The experiment is described as above. The conditions noted are these: P. falciparum in erythrocytes, SYBR Green DNA, 72 h; series mostly up to 28.7 µM. The procedure, abridged:
as §1
Potency means the concentration at half of the fitted maximal effect.

`O=C(O)c1ccc2[nH]cc(CCCCN3CC=C(c4ccccc4)CC3)c2c1`: the activity, negative = inhibition in experiment [1] (parasite line A) was 5.66%; in experiment [1] (parasite line B) it was 0.723%. Besides, the Potency entry in the experiment on 3D7, in the experiment with 7G8, in the experiment on AA1029, in the experiment on AS120, with ATS189 and in the experiment on ATS95 was “inactive” in each case. The Potency entry with C2A is “inactive”.
As to `O=C(NC(O)C(Cl)(Cl)Cl)NC(O)C(Cl)(Cl)Cl` (stereo unspecified), the activity, negative = inhibition was -1.71% in experiment [1] (parasite line A) and 6.79% in experiment [1] (parasite line B). The Potency entry in the experiment on 3D7, in the experiment with 7G8, in the experiment on AA1029, in the experiment with AS120, in the experiment on ATS189 and in the experiment with ATS95 was “inactive” throughout. Further, the Potency result in the experiment with C2A was “inactive”.
In the case of `CC1OC(C)OC(C)O1` (stereo unspecified), the activity, negative = inhibition in experiment [1] (parasite line A) was 8.9% and 17.9%; in experiment [1] (parasite line B), 12.4% and 13.9%. Also, the Potency entry in the experiment on 3D7, in the experiment on 7G8, with AA1029, with AS120, with ATS189 and in the experiment with ATS95 was “inactive” in each case. In addition, the Potency result in the experiment on C2A was “inactive”.
`CC[N+]1(C)CCCC(OC(=O)C(O)(c2ccccc2)c2ccccc2)C1` (stereo unspecified): the results for the activity, negative = inhibition in experiment [1] (parasite line A) and in experiment [1] (parasite line B) were -4.88% and 2.86%, respectively. Also, the Potency result with 3D7, in the experiment on 7G8, with AA1029, in the experiment with AS120, in the experiment on ATS189 and with ATS95 was “inactive” in each case. For the same molecule, in the experiment on C2A, the Potency entry is “inactive”.
With `COc1ccccc1N1CCNCC1`, the values for the activity, negative = inhibition in experiment [1] (parasite line A) and in experiment [1] (parasite line B) were -0.986% and 0.847%, respectively. Also, the Potency entry with 3D7, in the experiment on 7G8, with AA1029, in the experiment with AS120, with ATS189 and with ATS95 was “inactive” each time. In the experiment with C2A, the Potency entry is “inactive”.
On to `Nc1ccncc1`, for which the activity, negative = inhibition in experiment [1] (parasite line A) is 15.2%; in experiment [1] (parasite line B), 1.68%. Moreover, the Potency result in the experiment on 3D7, in the experiment on 7G8, with AA1029, in the experiment with AS120, with ATS189 and in the experiment with ATS95 was “inactive” in each case. Also, in the experiment on C2A, the Potency entry is “inactive”.
Regarding `NP(N)(=O)NC(=O)c1ccc(F)cc1`, the activity, negative = inhibition in experiment [1] (parasite line A) was -1.33%; in experiment [1] (parasite line B), 3.8%. Also, the Potency entry with 3D7, in the experiment with 7G8, in the experiment on AA1029, in the experiment on AS120, in the experiment with ATS189 and in the experiment with ATS95 was “inactive” in each case. Besides, the Potency entry in the experiment on C2A is “inactive”.
On to `Oc1cc(Cl)ccc1Oc1ccc(Cl)cc1Cl`, for which the Potency in experiment [1] (parasite line A) is 11.2 µM (active); in experiment [1] (parasite line B), 5.01 µM (active); in the experiment on 3D7, 11.2 µM (active); in the experiment with 7G8 it was 1.12 µM (active); in the experiment on AA1029 it was 7.94 µM (active); in the experiment on AS120 it was 3.98 µM (active). The values for the Potency with ATS189 and in the experiment on ATS95 were 7.08 µM (active) and 10 µM (active), respectively.
`N#CC(C#N)=Cc1ccc(O)c(O)c1`: the activity, negative = inhibition in experiment [1] (parasite line A) is -14.1%; in experiment [1] (parasite line B), -25.8%. Also, the Potency result in the experiment with 3D7, in the experiment on AA1029, with AS120, with ATS189, in the experiment with ATS95 and in the experiment on C2A was “inactive” each time. In the experiment with 7G8, the Potency was 8.91 µM (active).
Turning to `CC(=O)[C@H]1CC[C@H]2[C@@H]3CC[C@H]4C[C@H](O)CC[C@]4(C)[C@H]3C(=O)C[C@]12C`, the activity, negative = inhibition in experiment [1] (parasite line A) is 10.2%; in experiment [1] (parasite line B), 12.3%. Besides, the Potency entry with 3D7, in the experiment on 7G8, in the experiment with AA1029, with AS120, with ATS189 and in the experiment on ATS95 was “inactive” in each case. The Potency entry in the experiment with C2A was “inactive”.
For `FC(F)(F)c1cccc(C2=CCN(CCc3ccc4ccccc4c3)CC2)c1`, the activity, negative = inhibition is -13.7% in experiment [1] (parasite line A) and -28.6% in experiment [1] (parasite line B). Besides, the Potency entry with 3D7, with 7G8, in the experiment with AA1029, in the experiment with AS120, in the experiment on ATS189 and with ATS95 was “inactive” throughout. Further, in the experiment on C2A, the Potency result was “inactive”.
Turning to `CC(=O)Nc1cc([As](=O)(O)O)ccc1O`, the activity, negative = inhibition in experiment [1] (parasite line A) is -21%; in experiment [1] (parasite line B) it was -0.406%. Further, the Potency result in the experiment on 3D7, in the experiment on 7G8, in the experiment on AA1029, with AS120, in the experiment on ATS189 and in the experiment on ATS95 was “inactive” in each case. Further, the Potency entry with C2A was “inactive”.
Regarding `CC(C)(N)Cc1ccc(Cl)cc1`, the values for the activity, negative = inhibition in experiment [1] (parasite line A) and in experiment [1] (parasite line B) were -1.24% and 1.12%, respectively. Moreover, the Potency entry in the experiment with 3D7, with AS120 and in the experiment with C2A was “inactive” each time.
In the case of `O=c1[nH]c2ccccc2n1C1CCN(CCCC(c2ccc(F)cc2)c2ccc(F)cc2)CC1`, the activity, negative = inhibition in experiment [1] (parasite line B) was -29.2%. For the same molecule, the Potency with 3D7 is 15.8 µM (active). Besides, the Potency result in the experiment with AA1029, in the experiment with ATS189, with ATS95 and in the experiment with C2A was “inactive” in each case.
As to `c1ccc(C2CC2)c(OCC2=NCCN2)c1`, the activity, negative = inhibition in experiment [1] (parasite line A) was 6.76%; in experiment [1] (parasite line B), 4.47%. Besides, the Potency result in the experiment with 3D7, in the experiment on AA1029, in the experiment on AS120, in the experiment with ATS189, with ATS95 and in the experiment on C2A was “inactive” each time.
As to `O=C1NCN(c2ccccc2)C12CCN(CC1COc3ccccc3O1)CC2` (stereo unspecified), the activity, negative = inhibition in experiment [1] (parasite line A) was -17.5%; in experiment [1] (parasite line B) it was 5.67%. Moreover, the Potency result with 3D7, in the experiment on AA1029, with AS120, in the experiment on ATS189, in the experiment on ATS95 and with C2A was “inactive” each time. Moreover, the Potency in the experiment on 7G8 was 12.6 µM (active).
Consider `Cc1cccc(C)c1NC1=NCCCS1`, for which the values for the activity, negative = inhibition in experiment [1] (parasite line A) and in experiment [1] (parasite line B) were -16.9% and -6.65%, respectively. Also, the Potency result with 3D7 and with C2A was “inactive” in each case. Besides, in the experiment with 7G8, the Potency was 11.2 µM (active).
Regarding `c1ccc2c(c1)Nc1ccccc1S2`, in the experiment on 3D7, the Potency was 4.47 µM (active). Moreover, in the experiment on AS120, the Potency result is “inactive”.
Regarding `CC(C)NCC(O)c1ccccc1Cl` (stereo unspecified), the Potency in experiment [1] (parasite line B) is 11.2 µM (active); in the experiment with 7G8, 4.47 µM (active); with AA1029, 4.47 µM (active); in the experiment with AS120, 12.6 µM (active); with ATS95 it was 11.2 µM (active).
Turning to `Oc1cccc2cccnc12`, the activity, negative = inhibition in experiment [1] (parasite line A) was 4.36%; in experiment [1] (parasite line B), -11.6%. In addition, the Potency result in the experiment with 3D7, with 7G8, in the experiment on AA1029, in the experiment with AS120, with ATS189 and in the experiment with ATS95 was “inactive” in each case. Also, in the experiment on C2A, the Potency entry was “inactive”.
